# PubChem BioAssay (Tox21)
# Unmarked numbers belong to inactive results. Records with an inconclusive call do not appear. Where a call stands in place of a potency, no number is given. Active and inactive are the calls of the source. Unless noted, calls follow the shape of the full dose curve.
# How the values were obtained:
# [1] = Nuclear factor erythroid 2-related factor 2/antioxidant responsive element (Nrf2/ARE) small molecule agonists: qHTS cell viability counter screen in human keratinocytes (AID 1919968; active = well fitted curve in the direction sought with a large enough effect in the repeat runs; an effect the other way counts as inactive or inconclusive; also: nearly all actives have a fitted effect of over 55% in size; also: potency is read from the fitted curve at half-maximal effect)
# Procedure, shortened: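 Cells of the KeratinoSens line were plated at 1,500 per well and left for 5 h before compound transfer from DMSO stocks. After a 23 h incubation (37 C, 5% CO2), CellTiter-Fluor was added. Signal was taken as fluorescence intensity 1 h later.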
# [2] = Nuclear factor erythroid 2-related factor 2/antioxidant responsive element (Nrf2/ARE) small molecule agonists: luciferase reporter gene qHTS assay in human keratinocytes (AID 1919969); also: nearly all actives have a fitted effect of over 35% in size; also: potency is read from the fitted curve at half-maximal effect
# [3] = molecular target: KiSS-1 receptor (Homo sapiens) (UniProt Q969F8); test: Human kisspeptin (KISS1R) small molecule agonists, calcium flux assay in KISS1R-HEK293 cells (AID 1920064; active = well fitted curve in the direction sought with a large enough effect in the repeat runs; an effect the other way counts as inactive or inconclusive)
# Chain of KiSS-1 receptor (Homo sapiens) (Q969F8 whole entry, looked up): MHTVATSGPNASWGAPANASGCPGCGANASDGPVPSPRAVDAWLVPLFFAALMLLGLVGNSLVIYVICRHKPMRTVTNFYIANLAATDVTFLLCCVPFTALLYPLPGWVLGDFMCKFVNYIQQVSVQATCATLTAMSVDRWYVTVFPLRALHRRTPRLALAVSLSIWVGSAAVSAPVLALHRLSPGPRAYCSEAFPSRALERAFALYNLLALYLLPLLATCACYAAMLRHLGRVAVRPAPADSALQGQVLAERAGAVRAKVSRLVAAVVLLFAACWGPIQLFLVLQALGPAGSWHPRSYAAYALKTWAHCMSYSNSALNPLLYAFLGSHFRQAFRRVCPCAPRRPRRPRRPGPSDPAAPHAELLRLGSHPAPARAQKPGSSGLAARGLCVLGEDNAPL
# Procedure, shortened: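 Cell line: HEK293, stable human KISS1R. Dye loading 1 h at 37 C after 18 h culture. Read: kinetic fluorescence, 480/540 nm, 3 min at 1 s intervals.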
# [4] = G protein-coupled receptor (GPCR) small molecule agonists, calcium flux assay: HEK293 wild type cell line counter screen (AID 1920065)
# Procedure, shortened: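 Tox21 10K compounds, 15 concentrations each in triplicate, pin-transferred in DMSO onto dye-loaded cells; kinetic read at 480/540 nm for 3 min, 1 s intervals.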
# [5] = p53 small molecule agonists, cell-based qHTS assay with human liver microsomes (AID 1963577)
# Procedure, shortened: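 Compounds act here after metabolic activation: human liver microsomes and NADPH, both at 0.5 mg/mL final, were co-added to p53RE-bla cells. Incubation ran 16 h at 37 C, followed by LiveBLAzer detection.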
# [6] = p53 small molecule agonists, cell-based qHTS assay with human liver microsomes: qHTS cell viability counter screen (AID 1963579); also: nearly all actives have a fitted effect of over 45% in size
# Procedure, shortened: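 Cells carrying the p53 response-element beta-lactamase reporter are treated for 16 h at 37 C with test compounds in the presence of human liver microsomes and NADPH (both 0.5 mg/mL final); ATP-based CellTiter-Glo luminescence then reports viability.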
# [7] = p53 small molecule agonists, cell-based qHTS assay with rat liver microsomes: qHTS cell viability counter screen (AID 1963580); also: nearly all actives have a fitted effect of over 45% in size
# Procedure, shortened: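 Cytotoxicity counter screen: intracellular ATP read by CellTiter-Glo luminescence in the p53 reporter wells. HCT-116 p53RE-bla cells were treated for 16 h at 37 C alongside rat liver microsomes and NADPH, each 0.5 mg/mL final.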
# [8] = p53 small molecule agonists, cell-based qHTS assay: qHTS cell viability counter screen (AID 1963581); also: nearly all actives have a fitted effect of over 45% in size
# Procedure, shortened: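 ATP content measured by luminescence in HCT-116 p53RE-bla cells treated 16 h at 37 C, same wells as the reporter screen.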
# [9] = p53 small molecule agonists, cell-based qHTS assay (AID 1963582; active = well fitted activation curve with a large enough effect in the signal ratio in the repeat runs, not every such curve was filed as active; the % refers to the signal ratio)
# Procedure, shortened: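 16 h compound exposure (37 C) of p53 response element–bla cells, preceded by 5 h recovery at 37 C/5% CO2; read-out via LiveBLAzer B/G FRET substrate, 2 h RT, fluorescence intensity.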
# [10] = molecular target: Muscarinic acetylcholine receptor M1 (Homo sapiens) (UniProt P11229); test: Cholinergic receptor muscarinic 1 (CHRM1) small molecule agonists, cell-based qHTS assay (AID 1963589); also: nearly all actives have a fitted effect of over 35% in size
# Chain of Muscarinic acetylcholine receptor M1 (Homo sapiens) (P11229 whole entry, looked up): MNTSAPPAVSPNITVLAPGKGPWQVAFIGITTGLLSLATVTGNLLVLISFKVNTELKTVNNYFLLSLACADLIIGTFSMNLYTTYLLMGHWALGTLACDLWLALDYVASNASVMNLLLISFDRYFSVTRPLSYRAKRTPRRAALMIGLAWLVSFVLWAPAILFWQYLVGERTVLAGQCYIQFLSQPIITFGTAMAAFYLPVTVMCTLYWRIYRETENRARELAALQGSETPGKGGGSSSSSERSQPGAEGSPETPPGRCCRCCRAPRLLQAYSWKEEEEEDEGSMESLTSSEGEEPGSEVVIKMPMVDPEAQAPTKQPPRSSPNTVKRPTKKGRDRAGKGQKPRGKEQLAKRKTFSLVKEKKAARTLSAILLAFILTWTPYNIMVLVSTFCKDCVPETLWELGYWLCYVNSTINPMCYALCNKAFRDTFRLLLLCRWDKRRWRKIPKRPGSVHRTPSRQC
# Procedure, shortened: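 Homogeneous fluorescence calcium flux, agonist mode. Human M1-expressing CHO cells; compound dosed at 15 concentrations, three independent runs; signal sampled every 1 sec.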
# [11] = molecular target: Beta-2 adrenergic receptor (Homo sapiens) (UniProt P07550); test: Adrenergic beta2 receptor (ADRB2) small molecule antagonists, cell-based qHTS assay (AID 1963592); also: series mostly up to about 92 µM; nearly all actives have a fitted effect of over 50% in size
# Chain of Beta-2 adrenergic receptor (Homo sapiens) (P07550 whole entry, looked up): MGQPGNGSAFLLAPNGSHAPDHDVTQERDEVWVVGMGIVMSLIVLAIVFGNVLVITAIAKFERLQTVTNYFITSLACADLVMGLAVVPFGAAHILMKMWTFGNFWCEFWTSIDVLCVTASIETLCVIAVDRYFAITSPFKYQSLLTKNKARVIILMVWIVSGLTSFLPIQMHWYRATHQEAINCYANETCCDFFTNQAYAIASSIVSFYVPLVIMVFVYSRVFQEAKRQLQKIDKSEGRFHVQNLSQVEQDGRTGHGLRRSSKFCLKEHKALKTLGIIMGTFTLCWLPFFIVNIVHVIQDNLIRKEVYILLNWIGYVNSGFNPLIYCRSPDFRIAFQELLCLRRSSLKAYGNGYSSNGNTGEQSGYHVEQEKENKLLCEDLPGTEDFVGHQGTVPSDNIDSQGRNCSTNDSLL
# Procedure, shortened: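 Assay format: CHO-ADRB2 cells, 18-20hr seeding at 37C/5% CO2, then compound plus 1nM isoproterenol agonist mix for 0.5hr RT. Homogeneous time-resolved fluorescence cAMP detection after 1hr, expressed as 665/615 nm ratio.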
# [12] = molecular target: D(2) dopamine receptor (Homo sapiens) (UniProt P14416); test: Dopamine D2 receptor (DRD2) small molecule agonists, cell-based qHTS assay (AID 1963594); also: nearly all actives have a fitted effect of over 35% in size; also: potency is read from the fitted curve at half-maximal effect
# Chain of D(2) dopamine receptor (Homo sapiens) (P14416 whole entry, looked up): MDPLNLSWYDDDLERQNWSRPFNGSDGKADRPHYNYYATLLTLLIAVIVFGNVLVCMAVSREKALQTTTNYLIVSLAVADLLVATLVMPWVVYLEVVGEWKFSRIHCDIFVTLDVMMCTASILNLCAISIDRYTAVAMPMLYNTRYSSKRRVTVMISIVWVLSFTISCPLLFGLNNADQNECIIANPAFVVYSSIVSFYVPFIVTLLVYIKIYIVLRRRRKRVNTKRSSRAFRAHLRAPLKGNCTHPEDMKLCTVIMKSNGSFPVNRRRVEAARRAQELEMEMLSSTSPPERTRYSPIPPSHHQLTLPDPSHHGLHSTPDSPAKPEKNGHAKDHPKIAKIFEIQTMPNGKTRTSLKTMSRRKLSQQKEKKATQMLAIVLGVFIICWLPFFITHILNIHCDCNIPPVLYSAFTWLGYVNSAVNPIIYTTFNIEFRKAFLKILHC
# Procedure, shortened: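 cAMP accumulation in DRD2-HEK293 cells measured by HTRF after 1 h detection; compounds added 10 min before NKH477 (200nM […]) forskolin-analogue stimulation, 30 min at room temperature, with Ro20-1724 present at 0.1 mM final.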
# [13] = molecular target: D(2) dopamine receptor (Homo sapiens) (UniProt P14416); test: Dopamine D2 receptor (DRD2) small molecule antagonists, cell-based qHTS assay (AID 1963595; active = well fitted inhibition curve with a large enough effect in the signal ratio in the repeat runs, with a control signal flat; the % refers to the signal ratio)
# Procedure, shortened: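 HEK293 cells stably expressing DRD2, preincubated with 0.1 mM Ro20-1724 and compounds 10 min, were stimulated with 200 nM NKH477 plus 12 nM quinpirole for 30 min at room temperature; cAMP measured by HTRF (665/620 nm).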
# [14] = cAMP Responsive Elements (CRE) small molecule agonists, cell-based qHTS assay (AID 1963590)
# Procedure, shortened: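 HEK 293T cells stably bearing CRE-bla were plated at 2,000 cells per well and rested 18 h. Compounds, positive controls or DMSO were added for 3 h at 37 C. LiveBLAzer B/G substrate was then loaded for 2 h at room temperature.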
# [15] = molecular target: Beta-2 adrenergic receptor (Homo sapiens) (UniProt P07550); test: Adrenergic beta2 receptor (ADRB2) small molecule agonists, cell-based qHTS assay (AID 1963593);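 also: CHO cells stably overexpressing human ADRB2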
# Procedure, shortened: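 CHO cells stably over-expressing ADRB2 were plated overnight at 37C, then dosed with compounds plus a stimulation mix containing 100uM IBMX and 25uM Ro-20-1724 for 0.5hr at room temperature. cAMP was measured by HTRF competition, 1hr.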
# [16] = molecular target: 5-hydroxytryptamine receptor 2A (Homo sapiens) (UniProt P28223); test: 5-hydroxytryptamine receptor 2A (HTR2A) small molecule antagonists, cell-based qHTS assay (AID 1963586); also: nearly all actives have a fitted effect of over 45% in size
# Chain of 5-hydroxytryptamine receptor 2A (Homo sapiens) (P28223 whole entry, looked up): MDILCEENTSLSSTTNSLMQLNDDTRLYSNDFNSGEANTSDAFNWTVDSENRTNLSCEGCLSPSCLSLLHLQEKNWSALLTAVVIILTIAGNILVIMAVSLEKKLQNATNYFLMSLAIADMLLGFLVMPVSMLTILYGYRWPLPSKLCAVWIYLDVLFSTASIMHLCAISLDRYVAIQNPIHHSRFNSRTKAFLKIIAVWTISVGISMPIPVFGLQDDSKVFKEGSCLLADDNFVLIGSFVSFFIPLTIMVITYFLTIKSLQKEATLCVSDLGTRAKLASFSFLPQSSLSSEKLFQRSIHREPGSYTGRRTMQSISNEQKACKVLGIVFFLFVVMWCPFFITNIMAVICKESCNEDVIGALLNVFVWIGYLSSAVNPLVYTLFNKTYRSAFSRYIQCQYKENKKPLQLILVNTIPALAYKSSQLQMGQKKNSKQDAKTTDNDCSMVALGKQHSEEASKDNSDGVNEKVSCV
# Procedure, shortened: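 CHO cells stably expressing human HTR2A were plated for 18 h at 37 C, then loaded with calcium dye for 1 h. Compounds were preincubated 5 min at room temperature before DOI (4 nM solution) was added. Kinetic fluorescence was read for 3 min.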
# [17] = molecular target: 5-hydroxytryptamine receptor 2A (Homo sapiens) (UniProt P28223); test: 5-hydroxytryptamine receptor 2A (HTR2A) small molecule agonists, cell-based qHTS assay (AID 1963587); also: nearly all actives have a fitted effect of over 30% in size; also: potency is read from the fitted curve at half-maximal effect
# Procedure, shortened: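 Kinetic calcium-flux fluorescence (2 min, 1 sec intervals) after compound addition in agonist mode. HTR2A-CHO cells were cultured 18 h, then dye-loaded 1 h at 37 C.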
# [18] = molecular target: Muscarinic acetylcholine receptor M1 (Homo sapiens) (UniProt P11229); test: Cholinergic receptor muscarinic 1 (CHRM1) small molecule antagonists, cell-based qHTS assay (AID 1963588); also: nearly all actives have a fitted effect of over 40% in size; also: potency is read from the fitted curve at half-maximal effect
# Procedure, shortened: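 Compounds were tested at 15 concentrations in three independent runs. Dye-loaded CHRM1-CHO cells were exposed 5 min at room temperature before stimulation by acetylcholine added at 50nM. Intracellular calcium was read kinetically on FDSS for 3 min.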
# [19] = cAMP Responsive Elements (CRE) small molecule antagonists, cell-based qHTS assay (AID 1963591; active = well fitted inhibition curve with a large enough effect in the signal ratio in the repeat runs, not every such curve was filed as active; the % refers to the signal ratio)
# Procedure, shortened: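 First, CRE-bla HEK293T cells settled 18 h at 37 C. Next, compound and 0.25 uM final NKH477 were applied for 3 h. Last, LiveBLAzer B/G substrate was loaded for 2 h at room temperature.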
# [20] = p53 small molecule agonists, cell-based qHTS assay with rat liver microsomes (AID 1963578)
# Procedure, shortened: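 Read-out is beta-lactamase reporter fluorescence (LiveBLAzer, 2 h, room temperature, dark) in p53RE-bla cells treated 16 h at 37 C with compound, rat liver microsomes and NADPH, both 0.5 mg/mL final.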
Structure (SMILES),Potency [1],Potency [2],Potency [3],Potency [4],Potency [5],Potency [6],Potency [7],Potency [8],Potency [9],Potency [10],Potency [11],Potency [12],Potency [13],Potency [14],Potency [15],Potency [16],Potency [17],Potency [18],Potency [19],Potency [20]
CC(C)(C)CC(C)(C)c1ccc(OCCO)cc1,inactive,inactive,inactive,inactive,inactive,inactive,inactive,inactive,inactive,inactive,inactive,inactive,inactive,,,,,,,
Nc1nc(N)c2nc(CNc3ccc(C(=O)N[C@@H](CCC(=O)O)C(=O)O)cc3)cnc2n1,inactive,inactive,inactive,inactive,inactive,inactive,inactive,,,,inactive,inactive,inactive,inactive,inactive,,,,,
CCCCCCCC/C=C\CCCCCCCC(=O)OC(CO)CO,inactive,34.4 µM (active),inactive,inactive,,inactive,inactive,inactive,,inactive,inactive,inactive,,inactive,inactive,inactive,inactive,inactive,inactive,
CC(C)c1ccc(O)c(C(C)C)c1,inactive,68.6 µM (active),inactive,inactive,inactive,,inactive,,,inactive,inactive,inactive,inactive,,,,54.9 µM (active),inactive,,inactive
CCOC(=O)C(F)(F)F,inactive,inactive,inactive,inactive,,inactive,inactive,inactive,,inactive,inactive,inactive,inactive,inactive,inactive,inactive,,inactive,inactive,
C=CC(=O)OCC(C)OCC(C)OCC(C)OC(=O)C=C (stereo not drawn),61.1 µM (active),24.3 µM (active),inactive,inactive,inactive,,,inactive,,inactive,inactive,inactive,,,,inactive,inactive,inactive,,inactive
C=CCN(CC=C)CC=C,inactive,inactive,inactive,inactive,,inactive,inactive,inactive,,inactive,inactive,,,inactive,inactive,inactive,,inactive,inactive,
CCCCC(=O)O[C@]1(C(=O)CO)[C@@H](C)C[C@H]2[C@@H]3CCC4=CC(=O)C=C[C@]4(C)[C@@]3(F)[C@@H](O)C[C@@]21C,inactive,inactive,inactive,inactive,inactive,,inactive,inactive,inactive,inactive,inactive,inactive,inactive,,,inactive,,inactive,,inactive
CCOc1ccc2nc(S(N)(=O)=O)sc2c1,inactive,6.68 µM (active),inactive,inactive,,inactive,inactive,inactive,,inactive,inactive,,inactive,inactive,inactive,inactive,inactive,inactive,inactive,
CCCCCCCCCCCCOCCOCCOCCOCCOCCOCCOCCOCCOCCO,29.8 µM (active),inactive,inactive,inactive,inactive,,inactive,,inactive,inactive,inactive,,inactive,,inactive,,inactive,9.18 µM (active),,inactive
C=CC(=O)OCCn1c(=O)n(CCOC(=O)C=C)c(=O)n(CCOC(=O)C=C)c1=O,30.6 µM (active),15.4 µM (active),inactive,inactive,inactive,,,,,inactive,inactive,inactive,inactive,,,inactive,inactive,inactive,,inactive
CC(C)c1cccc(C(C)C)c1N1C(=O)c2ccc(O)cc2C1=O,inactive,inactive,inactive,inactive,inactive,,,,,,inactive,inactive,inactive,,inactive,inactive,,37.5 µM (active),,
C[C@]12CCC(=O)C=C1[C@@H]1C[C@@H]1[C@H]1[C@@H]3[C@@H]4C[C@@H]4[C@@]4(CCC(=O)O4)[C@@]3(C)CC[C@@H]12,inactive,inactive,inactive,inactive,inactive,,inactive,inactive,inactive,inactive,inactive,inactive,inactive,,inactive,inactive,inactive,18.3 µM (active),,inactive
COc1ccc(S(=O)(=O)N2C(=O)[C@@](c3ccccc3OC)(N3C[C@H](O)C[C@H]3C(=O)N(C)C)c3cc(Cl)ccc32)c(OC)c1,inactive,inactive,inactive,inactive,,inactive,inactive,inactive,,inactive,inactive,,inactive,,,inactive,inactive,inactive,,inactive
CC[C@H](C)C(=O)O[C@H]1C[C@H](O)C=C2C=C[C@H](C)[C@H](CC[C@@H](O)C[C@@H](O)CC(=O)O)[C@H]21,inactive,inactive,inactive,inactive,,inactive,inactive,inactive,,,inactive,61.1 µM (active),inactive,inactive,inactive,,,,,
CN(C)C(=O)NC1(c2ccccc2)CCN(CC[C@@]2(c3ccc(F)c(F)c3)CN(C(=O)c3ccccc3)CCO2)CC1,inactive,inactive,inactive,inactive,,inactive,inactive,inactive,inactive,inactive,inactive,inactive,,,inactive,,inactive,,,inactive
